According to the supplement of paper PMC6555819:

Test system: PXR:RXRa (NR concentration 270 nM, RXRa partner concentration 90 nM)
Assay: PBM binding z-score (relative to random genomic background probes); higher = stronger binding; sequences stand for … in GC…GCGATTGACAGCGTAGAATGAAGG
Outline: (§1)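 Probes were double-stranded and carried 34-nt variable regions with direct-repeat seeds, single-nucleotide variants, half-site ablations and random human genomic background sequences, printed on custom Agilent 4×180K protein-binding microarrays. Arrays were incubated 1 h with ligand-free nuclear receptor dimers in PBS pH 7.4, 2% milk, 0.02% Triton X-100, 1 mM DTT, 0.2 mg/mL BSA and 0.4 mg/ml salmon testes DNA. Antibodies against each partner (one per run) detected binding, and scanned fluorescence was regression-normalized. Binding z-scores use the random background probes as reference.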

Row | Sequence | PBM binding z-score
1 | CGAACTAGGTCAGAACATGACAGTGAAGGATGAT | 0.243
2 | TTACCAAGGTGAGCCGAGGTCGTTGATCCAACTC | 4.95
3 | CAAACTAGGTCACCGGAAGGTCAACGTCCGCATG | 5.79
4 | CCTACTGGGCCACGAAAAGTCATTGATTCAGTGA | -0.419
5 | AATACAGGGTCATCGTAGACCAGAGTACGCACAG | 4.27
6 | CCTTACGGGTCACTCCAGGCTATAGCATCGGAGT | 3.3
7 | CCACACAGGTGAAAGGTAACTCAGTCTGGTACGC | 1.22
8 | TCCGACAGGTGAAGGTAACTCAGGTACGCAGTCG | 0.293
9 | ATCGATAGGTCGACGAGGTGAGTATACACCGTTT | 0.735
10 | TAGCCTAGGTCATGCAGGCCAGTATAGTGTCGGC | 1.77
11 | CGTCCAACGTCAGAGAGGTCAGTGAATGCCGAGT | 2.74
12 | CCCTACGGGTCACTGACAGGTTATAGCATTTGGA | 3.54
13 | AGAATGAGGTTACCAAACATCAGGGAAACGCTTG | 0.954
14 | CCTACTGGGCCATTCAGAGGTGATTGATCATATG | 0.147
15 | CCTACCAGGCCAGGGTCACTCAAGCATTTCGCTT | 2.39
16 | CGAACTAGGTCATCCAGGACAATGAATACATTGA | 2.1
17 | ACTAGTTGGTGAGCTGAGGTCACACACAATTCGG | 4.76
18 | CGTCCAAGCTCAAAGGTCAGTGAAGAGATGACGG | 3.24

Test system: PXR homodimer (NR concentration 270 nM)
Assay: as above
Outline: as §1

Row | Sequence | PBM binding z-score
19 | CCAACTAGGTCAGAACAGGACAGTGAAGGATGAT | 0.914
20 | CATACAGGGTCAGCTAGGCCAGAGAAGGGACGGC | 0.0894
21 | TGAATGACGTTATAAGATCAGGGAACGTTGCAAA | -0.13
22 | ATCTCTCGGTAACCAAGTTCAGTGAATGCCGAAC | 1.8
23 | CCTAGCAGGCCAATCTGGGTCACCCAAGGCTTGA | -0.451
24 | GCTTGTCGATCAAGGTTAAGAAAGACTAAGCTAA | -0.652
25 | ATATGTAGGTTAAGGGTCACTCAGGTTGGTTCGC | 1.94
26 | GCTGCTAGGTTAGGTTGGTCAGCTAACGGGTACG | -0.359
27 | ATCGAAAGGTCGACGAGGTGAGTGTACACCGTTT | 1.03
28 | CAAACTAGGTCACGAAAGGTCAAGGTCGAATGAC | 3.03
29 | TAGCCTAGGTCAGATGGGGCCAGTATACGCTATA | -0.272
30 | ATCGCAAGGTCGTGAGGTGAGTATACAGAAAGGC | 0.241
31 | TAGCATAGGTCATGGGCCAGTATACCACGCGAAC | -0.144
32 | TCTGCTAGGTCAGCTGGTCAGCTAACGAGCTGCC | -1.58
33 | GCTGTTAGGTCAGGTTGGTCAGCTAACGGGTACG | -0.159
34 | TCGGCTAGGTCAGTTGGTCAGCTAACGAGCTGCC | -0.113
35 | CCCATTAGTTGACCATAAGGGCAACCGAAGCTCG | 0.974
36 | TAGCTTAGGTCATTGGGCCAGTATAGTACGCATC | 0.132
37 | CCTTACGGGGCACTGACAGGTTATAGCATTTGGA | -0.274
38 | TCGAGTAGGTTACCGATGGGGCATTCAGCTTTCT | -0.759

Row | Sequence | PBM binding z-score
39 | TCTATTAGTTGATTAGGGCATCCGAAACAGCGGA | 0.652
40 | TCTGCTAGGTCGGTTGGTCAGCTAACGAGCTGCC | -0.886
41 | CGAACTAGGTCAGAACATGACAGTGAAGGATGAT | -0.286
42 | TTACCAAGGTGAGCCGAGGTCGTTGATCCAACTC | 0.39
43 | CAAACTAGGTCACCGGAAGGTCAACGTCCGCATG | 1.29
44 | CCTACTGGGCCACGAAAAGTCATTGATTCAGTGA | -0.579
45 | AATACAGGGTCATCGTAGACCAGAGTACGCACAG | 0.967
46 | CCTTACGGGTCACTCCAGGCTATAGCATCGGAGT | -0.213
47 | CCACACAGGTGAAAGGTAACTCAGTCTGGTACGC | 0.292
48 | TCCGACAGGTGAAGGTAACTCAGGTACGCAGTCG | -0.308
49 | ATCGATAGGTCGACGAGGTGAGTATACACCGTTT | 0.0845
50 | TAGCCTAGGTCATGCAGGCCAGTATAGTGTCGGC | -0.409
51 | CGTCCAACGTCAGAGAGGTCAGTGAATGCCGAGT | 0.717
52 | CCCTACGGGTCACTGACAGGTTATAGCATTTGGA | 0.381
53 | AGAATGAGGTTACCAAACATCAGGGAAACGCTTG | -0.13
54 | CCTACTGGGCCATTCAGAGGTGATTGATCATATG | -0.0295
55 | CCTACCAGGCCAGGGTCACTCAAGCATTTCGCTT | 0.0777
56 | CGAACTAGGTCATCCAGGACAATGAATACATTGA | 2.1
57 | ACTAGTTGGTGAGCTGAGGTCACACACAATTCGG | 1.9
58 | CGTCCAAGCTCAAAGGTCAGTGAAGAGATGACGG | 0.202
